IMPase Li cell: IMPase inhibition in cells with lithium potentiation. CHO-M1 cells, IP1 TR-FRET (IP-One), carbachol + lithium. Potency, µM (highest dose often 59.4 µM), without a hit: top-dose activity, negative = IMPase inhibition, most hits filed as inhibitors. 210,000 compounds, 0.35% hits. AID 1457;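 further: IP1 builds up when IMPase is blocked and the TR-FRET signal falls; potency means the concentration at half of the fitted maximal effect; plate controls were basal vehicle for no effect and high inhibitor control for full effect; nearly all actives have a fitted effect of over 50% in size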
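IP1 accumulation measured by competitive TR-FRET in lysed CHO-M1 cells after 30 min compound exposure at 37C, with a small lithium addition to potentiate weak responses. Hill-equation AC50 from ratio and donor-channel data.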
HPGD inh: blocks human HPGD enzyme activity. AID 894. P15428. Potency, µM, without a hit: at the top dose activity change, negative = inhibition, hits mostly inhibitors. 150,000 compounds, 4.3% hits. purified HPGD, NADH fluorescence kinetic, PGE2 substrate; active means well fitted inhibition curve with a large enough effect, not every such curve was filed as active; inconclusive means small, poorly fitted or top-dose-only effect, or another doubt; inactive means no such curve, though single readings can be large or run the other way; further: potency means the concentration at half of the fitted maximal effect
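NADH formation kinetics: reaction with 30 uM PGE2 and 1 mM NAD+ (final), 20 nM enzyme, Tris-HCl pH 8 with Tween 20, after 15 min compound preincubation at room temperature. Fluorescence change, last versus first of five reads.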
PNC inhibitor: perinucleolar compartment assembly inhibition | PC3M PTB-GFP, PNC prevalence imaging, 16 h; active compounds read low | activity change (PNC), negative = inhibition, % at 10 µM | 140,000 compounds, 3.1% hits | AID 2417;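 active means readout at or below -70, meaning at least 70% loss of cells showing the perinucleolar compartment, a nuclear body marking cancer cells; inconclusive means readout between -30 and a set limit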;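 further: plate controls were DMSO wells for no effect and camptothecin positive control wells for full effect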
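Compounds are pinned in duplicate onto adhered PC3M cells stably expressing GFP-tagged PTB and incubated 16 h at 37 C. Cells are then fixed, nuclei stained with Hoechst, and PNC-positive cells counted.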
ALDH1A1 block: blocks purified human ALDH1A1 activity; 220,000 compounds, 7.3% hits; Purified ALDH1A1, NADH fluorescence, propionaldehyde substrate; P00352; AID 1030; Potency, µM (highest dose often 75.3 µM), for the others: at the top dose activity, negative = inhibition, actives largely listed as inhibitors; active means well fitted inhibition curve with a large enough effect, not every such curve was filed as active; inconclusive means small, poorly fitted or top-dose-only effect, or another doubt; inactive means no such curve, though single readings can be large or run the other way;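 further: potency means the concentration at half of the fitted maximal effect; plate controls were no enzyme wells and a reference inhibitor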
IMPase inh: IMPase inhibition in cells. AID 901. 120,000 tested, under 10 active. inhibition (IP1 accumulation), % at 46.1 µM. CHO-M1 cells, IP1 accumulation, HTRF TR-FRET ratio; active means well fitted curve in the direction sought with a large enough effect in the signal ratio, not every such curve was filed as active; inconclusive means small, poorly fitted or top-dose-only effect, or a change in a side signal; inactive means no such curve, though single readings can be large or run the other way; the % refers to the signal ratio;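 further: cells stimulated with carbachol in lithium chloride buffer; plate controls were DMSO basal wells for no effect and reference inhibitor wells for full effect; higher means more IMPase inhibition seen as more IP1 and lower FRET ratio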
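CHO-M1, 2000 cells/well, cultured 16–30 h; cpd up to 46 uM; carbachol (50 uM solution, stimulation buffer w/ 50 mM LiCl, pH 7.4), 30 min 37C; IP-One TR-FRET, 10 min RT; Ex 320/Em 665, 620; Hill-fit AC50.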
ALOX12 inhib: inhibitors of human 12-lipoxygenase (ALOX12) | purified 12-hLO, xylenol orange hydroperoxide absorbance | Potency, µM (top dose mostly 57.1 µM), for inactives: at the top dose activity change, negative = inhibition, actives largely listed as inhibitors | 150,000 compounds, 0.12% hits; further: potency means the concentration at half of the fitted maximal effect; nearly all actives have a fitted effect of over 55% in size
Target sequence (P18054 whole entry, looked up): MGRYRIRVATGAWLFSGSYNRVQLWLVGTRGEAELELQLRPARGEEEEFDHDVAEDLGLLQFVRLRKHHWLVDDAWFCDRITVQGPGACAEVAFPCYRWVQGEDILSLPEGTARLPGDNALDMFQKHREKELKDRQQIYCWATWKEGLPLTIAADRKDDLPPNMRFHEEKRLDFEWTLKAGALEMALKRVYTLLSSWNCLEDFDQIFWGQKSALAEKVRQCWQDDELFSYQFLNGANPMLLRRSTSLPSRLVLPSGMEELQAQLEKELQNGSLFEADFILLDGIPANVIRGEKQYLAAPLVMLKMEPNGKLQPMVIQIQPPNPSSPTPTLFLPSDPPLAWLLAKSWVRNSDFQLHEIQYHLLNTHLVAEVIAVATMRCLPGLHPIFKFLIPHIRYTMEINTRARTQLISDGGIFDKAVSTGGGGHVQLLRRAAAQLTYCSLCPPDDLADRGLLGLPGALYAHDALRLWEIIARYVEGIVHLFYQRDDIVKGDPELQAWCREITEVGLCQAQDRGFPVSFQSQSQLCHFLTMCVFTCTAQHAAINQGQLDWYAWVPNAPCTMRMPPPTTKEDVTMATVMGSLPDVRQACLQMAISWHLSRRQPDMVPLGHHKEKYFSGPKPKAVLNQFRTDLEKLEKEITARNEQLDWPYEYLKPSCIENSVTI
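150 nM 12hLO, 25 mM Hepes pH 7.0 + 0.01% Triton X-100; cpd preinc 15 min RT; 40 uM arachidonic acid, 30 min RT; Fe-XO 30 min; A573/A405 ratio as read-out.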
* hit, by the source's call; ? = inconclusive; nt = no result given; [ ] = dose if it differs, or a comment. The list is not random: actives were taken first. Their share in the collection is about 11%. Unless noted, the call rests on the fitted dose curve; in most records, active means well fitted curve in the direction sought with a large enough effect; inconclusive means small, poorly fitted or top-dose-only effect, or another doubt; inactive means no such curve, though single readings can be large; an effect the other way counts as inactive or inconclusive. Unless noted, on the % scale 0 is the no-effect control and ±100 the full control effect.

SMILES	IMPase Li cell	HPGD inh	PNC inhibitor	ALDH1A1 block	IMPase inh	ALOX12 inhib
CN1CCCC1CCNS(=O)(=O)c1ccc(Br)cc1 (stereo not drawn)	10%	-2%	-109*	3%	3	-1%
COc1ccccc1-n1c(SCC(=O)N2CCCC2)nc2cccnc21	5%[38.3 µM]	?	-110*	?	1	0%
CCOC(=O)C(C)Oc1ccc2c(-c3cccc([N+](=O)[O-])c3)cc(=O)oc2c1 (stereo not drawn)	19%	35µM*	-18	?	-7	-1%
Cc1ccc(S(=O)(=O)N(CC(=O)N2CCC(C)CC2)c2cccc(C)c2)cc1	38%[38.3 µM]	-9%	62	11µM*	12	-1%
COc1cccc(C(CC(=O)NCc2ccco2)NS(=O)(=O)c2ccc(C)cc2)c1OC (stereo not drawn)	10%	-9%	-21	20µM*	-18	5%
COC(C(=O)NC1CC1)c1ccccc1 (stereo not drawn)	1%	-2%	-114*	10%	nt	0%
O=S(=O)(Nc1ccc2c(c1)OCO2)c1cccs1	-12%[38.3 µM]	-30%	-2	5%	1	-8%
COc1ccc(-c2c(O)c3c(OC)c4c(cc3oc2=O)OC(C)(C)C=C4)cc1	6%	-22%	nt	?	nt	-12%
O=C1N=C(N2CCCCC2)S/C1=C/C1=Cc2ccccc2OC1	11%	nt	nt	28µM*	nt	nt
S=c1[nH]nc(CSCc2ccccc2Cl)n1C1CCCCC1	9%	nt	nt	?	nt	nt
Cc1ccc(C(=O)CSc2ncnc3ccccc23)o1	3%	nt	nt	?	nt	nt
Cc1cccc(N2C(=O)c3cccc4c(N(C)CCO)ccc(c34)C2=O)c1	7%[38.3 µM]	?	14	?	10	-6%
Cc1ccc(C(=O)CCNc2ccc(Cl)cc2)o1	33%[38.3 µM]	-10%	-28	4µM*	4	2%
O=C(O)CCC(=O)Nc1ccc(C(=O)OC2CCCCC2)cc1	17%[38.3 µM]	-24%	33	-12%	0	4%
O=C(CSc1nc(O)cc(=O)n1C1CCCC1)Nc1cccc(Cl)c1Cl	17%	nt	nt	?	nt	nt
O=C(O)CSc1nc2ccccc2o1	-9%[38.3 µM]	-16%	-7	3%	-9	0%
Cc1cnc(CNc2nc(-c3ccccc3Cl)nc3ccccc23)cn1	-9%	nt	nt	14µM*	nt	nt
Cc1ccc(Nc2cc(=O)oc3ccccc23)c(C)c1	0%[38.3 µM]	-11%	143	7%	3	2%
CS(=O)(=O)N1CCN(c2ccc(NC(=S)NC(=O)c3cccs3)cc2)CC1	2%	nt	nt	?	nt	nt
CCOC(=O)c1c(NC(=O)CS(=O)(=O)c2cn(CC)c3ccccc23)sc2c1CCCC2	7%	-19%	35	13µM*	nt	-1%
N#CCCn1c(=O)cnc2cnc(Oc3ccccc3)nc21	15%	nt	nt	-2%	nt	nt
CCCSc1nc(-n2ncc(C#N)c2N)c2c3c(sc2n1)CCC(C)C3 (stereo not drawn)	35%[38.3 µM]	?	38	4µM*	7	-4%
COC(=O)[C@H](Cc1ccccc1)NC(=O)O[C@@H]1C(=O)c2ccc(OC)cc2O[C@H]1c1ccc2c(c1)OCO2	9%	-9%	nt	5%	nt	nt
Clc1ccccc1CN(Cc1ccco1)Cc1nnnn1C1CCCC1	5%	-12%	?	2%	2	-23%
O=C(c1cc2ccccc2c(=O)o1)N1CCCc2ccccc21	-4%[38.3 µM]	-5%	-29	4.5µM*	1	-4%
C[C@H]1Cc2c(-c3ccccc3)nc3c(c2CO1)CN(S(=O)(=O)c1ccc2c(c1)OCCN2C)CC3	9%	-9%	nt	-4%[13.5 µM]	nt	6%[11.4 µM]
CCOC(=O)c1c(NC(=O)CSc2nc3ccccc3o2)sc(C)c1C	13%[38.3 µM]	-13%	?	-11%	-2	-3%
CN1/C(=C\C=N\NC(=O)c2ccccc2Br)C(C)(C)c2ccccc21	16%	-30%	-9	28µM*	nt	-3%
CCCC(=O)NC(=S)Nc1sc2c(c1C(N)=O)CCC2	6%	25µM*	-11	8.9µM*	nt	-1%

High-throughput results: PubChem BioAssay, National Center for Advancing Translational Sciences (NCATS)
